In all, about 340,000 compounds went through this assay and about 3,300 (0.97%) were called active. Not shown: some 9% with an inconclusive outcome. The call rests on the fitted dose curve; in most records, active means well fitted inhibition curve with a large enough effect; inconclusive means small, poorly fitted or top-dose-only effect, or effect the other way; inactive means flat fitted curve, though single readings scatter. This is one part of the list.
Potency means the concentration at half of the fitted maximal effect.

The test in a line: qHTS Assay for Modulators of miRNAs and/or Inhibitors of miR-21. Further: nearly all actives have a fitted effect of over 55% in size. The note with it: HeLa miR-21-FLuc reporter, luciferase luminescence, 48 h; actives lower the signal. The method, boiled down:
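HeLa miR-21-FLuc reporter line, endogenous miR-21; 2000 cells/well in DMEM/10% FBS; compound titration up to ~40uM final, 48 h, 37 degree Celsius; luciferase detection reagent, 15 min lysis, CCD luminescence.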
Background: In qHTS, concentration-response curves come from the screen itself.
`CCOc1ccc(CNC(=O)c2ccc3c(c2)nc2n3CCCCC2)cc1`: the Potency is 2.07 µM (active).

With `COc1ccc(CNC(=O)c2ccc3c(c2)nc2n3CCCCC2)cc1`, the Potency is 4.65 µM (active). Take `COc1ccc(N=C2C(=Nc3ccc(OC)cc3)N(c3ccccc3)C(=S)N2C(=O)c2ccc(Cl)cc2)cc1`: the Potency is 5.21 µM (active). With `CCc1ccc(-c2csc(NC(=O)COC(=O)CCc3nc4ccccc4s3)n2)cc1`, the Potency was 2.07 µM (active).

In the case of `COc1ccc(-c2csc(NC(=O)COC(=O)c3ccco3)n2)cc1`, the Potency was 3.69 µM (active). In the case of `CCc1ccc(-c2csc(NC(=O)Oc3ccccc3)n2)cc1` it was 3.69 µM (active). In the case of `Cc1nc(N)sc1N=Nc1ccc(Br)cc1` it was 0.736 µM (active); in that of `Cc1nc(N)sc1N=Nc1ccc(F)cc1`, 4.65 µM (active). For `Cc1nc(N)sc1N=Nc1ccccc1C(F)(F)F`, the Potency was 5.21 µM (active).

Regarding `Cc1cccc(-n2ncc3c(N(CCO)CCO)ncnc32)c1`, the Potency is 5.21 µM (active).

On to `CCCCN(c1ccccc1)c1ncnc2c1cnn2-c1ccc(Cl)cc1`, for which the Potency was 5.85 µM (active). `COCCN(CCOC)c1ncnc2c1cnn2-c1ccc(Cl)cc1`: the Potency is 7.36 µM (active). To `CCN(c1ccccc1)c1ncnc2c1cnn2-c1ccccc1` belongs 7.36 µM (active); to `CC(=O)N1CCn2c3ccc(C)cc3c3cccc1c32`, 14.7 µM (active); to `Cc1ccc2c(c1)c1cccc3c1n2CCN3CCC(N)=O`, 6.56 µM (active). For `CC(Oc1ccc(Cl)cc1Cl)c1nc(-c2ccccn2)no1` (stereo not drawn), the Potency is 6.56 µM (active). To `Clc1cc(Cl)c(OCc2nc(-c3ccccn3)no2)cc1Cl` belongs 0.736 µM (active). To `CC(C)(C)c1ccc(OCc2nc(-c3ccccn3)no2)c(Br)c1` belongs 1.65 µM (active). To `Clc1ccc(OCc2nc(-c3ccncc3)no2)c(Br)c1` belongs 1.65 µM (active). As for `Nc1cnc(Nc2ccc(Br)cc2)nc1N`, the Potency was 11.7 µM (active). To `Cc1ccc2c(c1)-c1nc3ccccc3cc1C2=NC1CCCCC1` belongs 0.656 µM (active); to `CC(C)CCn1cnc2c(sc3nc4c(cc32)CSC(C)(C)C4)c1=O`, 0.293 µM (active). In the case of `CCCCn1cnc2c(sc3nc4c(cc32)CSC(C)(C)C4)c1=O` it was 0.585 µM (active); in that of `COc1cccc(NC(=O)COc2ccc(C)cc2)c1`, 7.36 µM (active); in that of `COc1ccc(C(=O)COc2ccccc2C#N)cc1`, 4.65 µM (active). As to `O=C(COc1ccccc1)Nc1ccc(Cl)cc1Cl`, the Potency was 5.85 µM (active).

On to `NC(=O)c1ccccc1NC(=O)COc1ccc(Cl)cc1`, for which the Potency was 4.65 µM (active). In the case of `COC(=O)c1ccc(OCC(=O)c2cccc(OC)c2)cc1` it was 10.4 µM (active). To `Cc1ccc(OCC(=O)Nc2ccccc2C(N)=O)cc1` belongs 1.17 µM (active); to `Cc1sc2c(c1C)C(=O)NC(c1ccccc1F)N2` (stereo not drawn), 7.36 µM (active); to `Cc1ccc(OCCOc2ccc(Br)cc2)c([N+](=O)[O-])n1`, 5.85 µM (active). Take `COc1ccc(OCCOc2ccccc2[N+](=O)[O-])cc1`: the Potency was 6.56 µM (active). In the case of `COc1ccc(OCCOc2ccc(C)nc2[N+](=O)[O-])cc1` it was 13.1 µM (active); in that of `Cc1ccc(OCCOc2cccc(Br)c2)c([N+](=O)[O-])n1`, 6.56 µM (active); in that of `O=C(O)c1cccc(-c2nnn(Cc3ccccc3)n2)c1`, 2.33 µM (active).

Turning to `O=C(O)c1cccc(-c2nnn(Cc3ccccc3Cl)n2)c1`, the Potency is 0.414 µM (active). In the case of `COc1ccc(CNC(=O)c2ccc(C(C)(C)C)cc2)cc1` it was 5.85 µM (active); in that of `CC(C)(C)c1ccc(C(=O)NCCC(=O)N2CCCC2)cc1`, 2.33 µM (active); in that of `CC(C)(C)c1ccc(C(=O)NCc2ccccc2)cc1`, 14.7 µM (active). Take `CCCc1nn(C)c(C(=O)Nc2ccc3ccccc3c2)c1Cl`: the Potency is 7.36 µM (active). Take `CCCc1nn(C)c(C(=O)Nc2cccc(Cl)c2)c1Cl`: the Potency was 7.36 µM (active). Regarding `CCCc1nn(C)c(C(=O)Nc2ccccc2)c1Cl`, the Potency was 1.85 µM (active). With `CCCc1nn(C)c(C(=O)Nc2cccc(C)c2)c1Cl`, the Potency was 5.21 µM (active). In the case of `CCC1CN(C(=O)Nc2cccc3c2CCCC3)c2cc(C)ccc2O1` (stereo not drawn) it was 7.36 µM (active); in that of `COc1ccc(/C=C/c2nc3ccccc3n2Cc2ccc(OC)c(OC)c2)cc1`, 1.47 µM (active); in that of `C/C(=N\NC(=O)OC(C)(C)C)c1ccccc1Br`, 14.7 µM (active). To `CCOC(=O)c1cnn2c(C)cc(-c3ccc(F)cc3)nc12` belongs 4.14 µM (active). For the compound `O=C(O)c1ccc(S(=O)(=O)c2ccc3c(c2)C(=O)N(NC(=O)c2ccccc2)C3=O)cc1`, the Potency is 4.14 µM (active). To `COc1ccc(-c2cc(C(=O)N3CCCCCC3)no2)cc1OC` belongs 16.5 µM (active). With `COc1ccc(-c2cc(C(=O)N3CCCCC3)no2)cc1OC`, the Potency was 7.36 µM (active). To `COc1ccc(-c2cc(C(=O)N3CCCC3)no2)cc1OC` belongs 5.85 µM (active). In the case of `Cc1ccc(/C=C/C(=O)Nc2ncc(C)s2)o1` it was 1.04 µM (active). For the compound `Cc1csc(NC(=O)/C=C/c2ccc(C)o2)n1`, the Potency was 5.21 µM (active). To `CCOC(=O)C(C)On1c(-c2ccc(Cl)cc2)nc2ccc([N+](=O)[O-])cc21` (stereo not drawn) belongs 3.69 µM (active). To `Cc1ccc(NC(=O)c2cnccn2)c(Br)c1` belongs 5.85 µM (active). To `O=C(Nc1ccccc1-c1ccccc1)c1cnccn1` belongs 13.1 µM (active). Consider `O=C(Nc1ccccc1-c1ccccc1)c1ccc(=O)[nH]n1`, for which the Potency is 14.7 µM (active).

Regarding `Cn1ccc(C(=O)Nc2ccc(Br)cc2Br)n1`, the Potency is 0.521 µM (active). In the case of `CCc1ccc2nc(N(Cc3cccnc3)C(C)=O)sc2c1` it was 16.5 µM (active); in that of `O=C(c1ccc2c(c1)OCCO2)N(Cc1cccnc1)c1nc2ccc(F)cc2s1`, 4.14 µM (active). In the case of `CN(C)CCCN(C(=O)c1sc2ccccc2c1Cl)c1nc2ccc(F)cc2s1` it was 9.27 µM (active); in that of `CN(C)CCCN(C(=O)c1ccc2c(c1)OCCO2)c1nc2ccccc2s1`, 18.5 µM (active). In the case of `Cc1cc(C)nc(SCc2csc(-c3ccccc3)n2)n1` it was 1.65 µM (active); in that of `COc1ccc(S(=O)(=O)Nc2ccccc2OC)cc1NC(=O)c1cc2ccccc2oc1=O`, 6.56 µM (active); in that of `COc1ccccc1NS(=O)(=O)c1cccc(NC(=O)c2cc3ccccc3oc2=O)c1`, 4.65 µM (active). With `COc1ccc(Cl)cc1NC(=O)Cn1ccn(Cc2ccc(C)cc2)c(=O)c1=O`, the Potency is 7.36 µM (active). To `O=C(NCCCN1CCOCC1)c1cc(-c2cccs2)on1` belongs 16.5 µM (active); to `O=C(NCCN1CCOCC1)c1cc(-c2cccs2)on1`, 14.7 µM (active); to `COCCNC(=O)c1cc(-c2cccs2)on1`, 13.1 µM (active). In the case of `COCCNC(=O)c1cc(-c2cccc(Cl)c2)on1`, the Potency was 4.14 µM (active). To `O=C(NCCc1ccccc1)c1nc(-c2cccs2)no1` belongs 11.7 µM (active); to `COc1cc(/C=N/n2cnnc2)ccc1OCc1ccccc1`, 18.5 µM (active); to `COc1cc(/C=N/n2cnnc2)ccc1OCc1ccc(C)cc1`, 4.14 µM (active). Regarding `Cc1n[nH]c(=S)n1/N=C/c1ccccc1OCc1ccc(Cl)cc1`, the Potency was 14.7 µM (active).

For the compound `COc1cc(/C=N/n2c(C)n[nH]c2=S)ccc1OCc1ccccc1`, the Potency is 6.56 µM (active).

As for `Cc1n[nH]c(=S)n1/N=C/c1ccc(OCc2ccc(Cl)cc2Cl)cc1`, the Potency is 16.5 µM (active).

In the case of `Cc1cc(C)cc(NC(=O)c2cc(CN3CCCC3)on2)c1`, the Potency is 11.7 µM (active). To `CCOC(=O)c1cccc(NC(=O)c2cc(CN3CCCC3)on2)c1` belongs 2.33 µM (active); to `COc1ccc2c(Sc3ccccc3)c(C(=O)NCCc3ccc(Cl)cc3)[nH]c2c1`, 0.464 µM (active); to `O=C(NCCc1ccccc1)c1cccc([N+](=O)[O-])c1`, 8.26 µM (active). To `O=C(NCCc1ccccc1)c1ccc(Cl)cc1[N+](=O)[O-]` belongs 8.26 µM (active). To `COc1ccc(C2N=C(c3ccccc3)NO2)cc1OC` (stereo not drawn) belongs 5.21 µM (active). On to `N#Cc1ccc(C2N=C(c3ccccc3)NO2)cc1` (stereo not drawn), for which the Potency is 0.585 µM (active). In the case of `COc1ccccc1-c1nc(COc2ccc(Cl)cc2Cl)no1` it was 7.36 µM (active); in that of `Clc1ccc(OCc2noc(-c3ccsc3)n2)c(Cl)c1`, 4.14 µM (active); in that of `COc1ccccc1/C=C/C=N/n1c(-c2ccccn2)n[nH]c1=S`, 8.26 µM (active). Consider `CCOC(=O)c1c(C)oc2cc(Cl)c(O)c(CN(C)C)c12`, for which the Potency is 14.7 µM (active). To `C/C(=N/NC(=O)c1ccc(Br)o1)c1ccc(C)o1` belongs 10.4 µM (active); to `O=C(N/N=C/c1ccc(Br)cc1)c1ccc(Br)o1`, 3.29 µM (active). Regarding `COc1ccccc1OCc1nc(-c2cccc(C)c2)no1`, the Potency is 6.56 µM (active). In the case of `Cc1ccc(OCc2nc(-c3ccccc3)no2)cc1` it was 5.21 µM (active). To `COc1cccc(-c2noc(COc3ccccc3Cl)n2)c1` belongs 16.5 µM (active). In the case of `CSc1nc(O)c(/C=C2\C=Nc3ccccc32)[nH]1` it was 16.5 µM (active); in that of `COc1cc(/C=C2\OC(=O)c3c(OC)cccc32)ccc1O`, 7.36 µM (active).

Regarding `COc1ccc(/C=C2\OC(=O)c3c(OC)cccc32)cc1OC`, the Potency was 2.93 µM (active). To `COc1cccc2c1C(=O)O/C2=C/c1ccc2c(c1)OCO2` belongs 0.233 µM (active). In the case of `COc1cccc(/C=N/NC(=O)c2cccc(N3CCCC3=O)c2)c1` it was 5.85 µM (active); in that of `c1csc(-c2nc(N3CCCCC3)no2)c1`, 2.93 µM (active); in that of `CCOC(=O)c1sc(=NC(=O)c2cccs2)n(C)c1C`, 0.293 µM (active). In the case of `CCOC(=O)c1sc(=NC(=O)c2ccccc2Br)n(C)c1C` it was 1.04 µM (active); in that of `CCOC(=O)c1sc(=NC(=O)c2ccc(Cl)s2)n(C)c1C`, 0.233 µM (active); in that of `Cc1ccc2c(c1)sc(=NC(=O)c1cccs1)n2C`, 0.0521 µM (active). For `O=C(NC(N1CCOCC1)C(Cl)(Cl)Cl)c1ccco1` (stereo not drawn), the Potency was 2.93 µM (active).

The values are drawn from PubChem BioAssay AID2289 (National Center for Advancing Translational Sciences (NCATS), 2010).
